Screening results from PubChem.
Only some compounds are listed: those with a hit (about 6.9% of all), similar ones and a draw of the others.
Vif-APOBEC3G blk = inhibitors of Vif-APOBEC3G interaction; Q9HC16; HeLa A3G-eYFP + Vif (tagged APOBEC3G with the HIV-1 protein that degrades it), YFP fluorescence, overnight; Potency, µM (top dose mostly 46.1 µM), hits mostly inhibitors; 410,000 compounds, 0.076% hits; note: nearly all actives have a fitted effect of over 60% in size
Target sequence (Q9HC16 whole entry, looked up): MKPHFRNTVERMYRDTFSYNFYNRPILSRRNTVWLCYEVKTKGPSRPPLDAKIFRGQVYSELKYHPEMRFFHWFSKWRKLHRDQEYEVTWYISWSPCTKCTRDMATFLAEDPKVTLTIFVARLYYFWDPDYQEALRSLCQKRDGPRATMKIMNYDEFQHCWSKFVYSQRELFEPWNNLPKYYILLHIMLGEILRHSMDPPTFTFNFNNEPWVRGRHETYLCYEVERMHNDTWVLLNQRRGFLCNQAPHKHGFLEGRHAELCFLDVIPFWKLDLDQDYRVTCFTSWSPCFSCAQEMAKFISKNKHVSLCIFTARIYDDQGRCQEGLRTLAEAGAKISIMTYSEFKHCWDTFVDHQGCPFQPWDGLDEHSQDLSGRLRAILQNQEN
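Read-out is eYFP fluorescence (Ex 488/Em 500-530) from Vif-expressing HeLa A3G-eYFP cells; more signal means A3G escaped Vif-mediated degradation. Cells plated overnight, compound pinned in, incubated overnight at 37 deg C.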
MCF10A rereplic = DNA re-replication induction in MCF 10a cells; MCF 10A DNA re-replication, Hoechst nuclear intensity, 48 h; Potency, µM (series often up to 46.1 µM), actives largely listed as activators; 350,000 compounds, 2.9% hits; note: nearly all actives have a fitted effect of over 50% in size
SW480 rerep = DNA re-replication induction in SW480 cells; Potency, µM (doses to about 46.1 µM), actives largely listed as activators; 340,000 compounds, 1.8% hits; SW480 DNA re-replication, Hoechst DNA content imaging, 48 h; AID 624297; note: nearly all actives have a fitted effect of over 55% in size
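Quantitative HTS format with DMSO vehicle controls; 48 hr drug incubation at 37 C, then 40 min Hoechst staining and scanning imager measurement at 405 nm excitation.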
Vif-APOBEC3F blk = blocks the Vif interaction with APOBEC3F; HeLa A3F-eYFP + Vif (tagged APOBEC3F with the HIV-1 protein that degrades it), YFP fluorescence increase; Potency, µM (highest dose often 46.1 µM); 390,000 compounds, 0.2% hits; AID 602313; note: nearly all actives have a fitted effect of over 65% in size
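Fluorescence increase (Ex 488/Em 500-530) after overnight compound treatment at 37 deg C flags inhibition of Vif-driven A3F-eYFP loss in stable HeLa A3F-eYFP/Vif cells seeded overnight beforehand.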
Giardia killer = Giardia lamblia killing | activity change, % at 7.66 µM, hits read low | Giardia lamblia trophozoite viability | AID 540267 | 340,000 compounds, 0.15% hits; in the data active = activity change below about -80%; inconclusive = between about -30% and that limit;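 note: parasites exposed to compound for two days anaerobically before the ATP read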
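Each well holds 100 Giardia trophozoites and compound. After two days (48 hrs) at 37 deg C in anaerobic conditions, ATP is quantified by luminescence.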
IL-1B inflam inh = inflammasome signaling inhibition, IL-1 beta readout; THP-1 LPS/ATP IL-1B secretion, AlphaLISA, 16 h; active compounds read low; 360,000 compounds, 4.7% hits; activity change, % at 57.5 µM; in the data active = activity change below about -50%; inconclusive = mostly about -30% to -49%
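THP-1 cells pretreated 1 hr with compounds (up to 57.5 uM final), then stimulated with LPS (250 ng/mL final) plus ATP (1.25 mM final); secreted IL-1B measured by AlphaLISA after 16 hr, decreased signal indicating inhibition.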
Each line names hits and unclear results; the compound was inactive in the other large screens. Unless noted, calls come from the whole dose curve; as a rule, active = well fitted curve in the direction sought with a large enough effect; inconclusive = small, poorly fitted or top-dose-only effect, or another doubt; inactive = no such curve, though single readings can be large; an effect the other way counts as inactive or inconclusive.

CCCCCCCCCCCCCCCCCCOC[C@H](COP(=O)([O-])OCC[N+](C)(C)C)OC	MCF10A rereplic inconclusive, SW480 rerep 21.1µM (no result: Vif-APOBEC3G blk, Vif-APOBEC3F blk, Giardia killer, IL-1B inflam inh)
O=C(Nc1nnc(S(=O)(=O)N2CCCC2)s1)c1ccccc1F	IL-1B inflam inh -59
CCOC(=O)C1(CCOc2ccccc2)CCN(Cc2cccc(OC)c2OC)CC1	SW480 rerep inconclusive, IL-1B inflam inh -88
Cc1ccn2c(NC3CCCC3)c(-c3ccccn3)nc2c1	IL-1B inflam inh -96
CC1CCCN(S(=O)(=O)c2ccc3c(c2)c(=O)nc2ccc(Cl)cn23)C1 (centres undefined)	MCF10A rereplic 4.6µM, SW480 rerep inconclusive
Cc1ccc(CNC(=O)C(=O)Nc2c3c(nn2-c2ccc(F)cc2)CSC3)cc1	none (no result: MCF10A rereplic, SW480 rerep, Giardia killer, IL-1B inflam inh)
OC(CNCCc1ccc(C(F)(F)F)cc1)COc1cccc2ccccc12 (centres undefined)	MCF10A rereplic 21µM, SW480 rerep 16µM, IL-1B inflam inh -63
CC(=O)c1c(C)nc2ccccn12	none
CN(C)C=Nc1c(Br)cc(Br)c2nonc12	Vif-APOBEC3G blk inconclusive, Vif-APOBEC3F blk 11.2µM
CN1C(=O)c2cccc3c(S(N)(=O)=O)ccc1c23	SW480 rerep inconclusive, IL-1B inflam inh -88
Oc1cccc(/C=N/Nc2cccc3cccnc23)c1	MCF10A rereplic inconclusive, IL-1B inflam inh -74.6
Cc1oc2c(c(C)cc3oc(=O)c(CC(=O)NCCc4ccccc4F)c(C)c32)c1C	Vif-APOBEC3F blk inconclusive (no result: MCF10A rereplic, SW480 rerep, Giardia killer, IL-1B inflam inh)
CCc1ccccc1NC(=O)N1CC(C)Sc2ccccc21 (centres undefined)	none (no result: MCF10A rereplic, SW480 rerep, Giardia killer, IL-1B inflam inh)
Cc1nonc1C(=O)N/N=C/c1ccc([N+](=O)[O-])o1	Vif-APOBEC3G blk inconclusive
Cc1cc2nn(-c3ccccc3)nc2cc1NC(=O)COc1ccc(Cl)cc1	none (no result: MCF10A rereplic, SW480 rerep, Giardia killer, IL-1B inflam inh)
COc1ccc(-n2c(SCC(=O)NC3CCCCC3)nc3c([nH]c4ccccc43)c2=O)cc1	none (no result: MCF10A rereplic, SW480 rerep, Giardia killer, IL-1B inflam inh)
CC(C)(C)c1cc(N2CCOCC2)n2ncc(-c3ccc(Cl)cc3)c2n1	MCF10A rereplic inconclusive
Cc1ccc(N(C(=O)c2snc(C(N)=O)c2N)C(C(=O)NC2CCCC2)c2ccc(C)o2)cc1 (centres undefined)	SW480 rerep inconclusive, IL-1B inflam inh -77
COc1cc(CN(C)CC2CCCN(CCc3ccccc3F)C2)cc(Cl)c1OC (centres undefined)	MCF10A rereplic inconclusive, IL-1B inflam inh -84
CC(=O)c1ccc(N2CCN(S(=O)(=O)c3cc(-c4onc(C)c4C)ccc3C)CC2)cc1	none (no result: MCF10A rereplic, SW480 rerep, Giardia killer, IL-1B inflam inh)
N#Cc1nc(-c2cccs2)oc1NCCCN1CCOCC1	none
O=C(CN1C(=O)CC(c2ccco2)Sc2ccccc21)Nc1ccc(OC(F)(F)F)cc1 (centres undefined)	none (no result: MCF10A rereplic, SW480 rerep, Giardia killer, IL-1B inflam inh)
CCCN1CCN(CCNC(=O)Nc2ccc(OC)c(OC)c2)CC1	none (no result: MCF10A rereplic, SW480 rerep, Giardia killer, IL-1B inflam inh)
O=C(c1ccccc1)C1N=NCC1c1ccc(Cl)cc1 (centres undefined)	MCF10A rereplic inconclusive
COc1ccc(CC(=O)N2CCc3cc(OC)c(OC)cc3C2COc2ccc3c(C)cc(=O)oc3c2)cc1OC (centres undefined)	none (no result: MCF10A rereplic, SW480 rerep, Giardia killer, IL-1B inflam inh)
COc1cc2c(cc1OC)CN(CC(=O)Nc1ccc(Cl)cc1Cl)CC2	none
COc1ccc2c(CNC3CCCCCC3)c(C(=O)O)n(Cc3ccccc3F)c2c1	none (no result: MCF10A rereplic, SW480 rerep, Giardia killer, IL-1B inflam inh)
COc1cccc2sc3ccc(C#CC4(O)CCCCC4)cc3c(=O)c12	IL-1B inflam inh -57
Cc1ccc(C(=O)Nc2nc(COc3ccccc3)cs2)s1	MCF10A rereplic 21µM, SW480 rerep inconclusive, IL-1B inflam inh -87
CS(=O)(=O)N1CCCC(C(=O)N2CCc3ccccc3C2)C1 (centres undefined)	MCF10A rereplic 2.9µM, SW480 rerep 10µM
CCC(=O)c1ccc(OCC(O)CN(CCc2ccccc2)Cc2ccccc2)cc1 (centres undefined)	SW480 rerep inconclusive, IL-1B inflam inh -80.0
Cc1ccn2c(NC3CCCCC3)c(-c3cccc(-c4cccc(Cl)c4)c3)nc2c1	MCF10A rereplic 21µM, SW480 rerep inconclusive, Vif-APOBEC3F blk inconclusive
Cc1ccc(C)c(N2CCN(C(=O)c3ccc(CS(=O)Cc4cccc(Cl)c4)o3)CC2)c1 (centres undefined)	MCF10A rereplic inconclusive, IL-1B inflam inh -75
O=C(CSc1ccc(Cl)cc1)N/N=C/c1ccc([N+](=O)[O-])o1	MCF10A rereplic 9.2µM, SW480 rerep 20.6µM, Giardia killer -94.6
CC(=O)Nc1cccc(-c2ccnc3c2CC(C)(C(=O)Nc2ccc(F)c(Cl)c2)O3)c1 (centres undefined)	none (no result: MCF10A rereplic, SW480 rerep, Vif-APOBEC3F blk, Giardia killer)
CC(C)n1nnc(-c2ccc(OCc3ccccc3F)cc2)n1	SW480 rerep 15µM
COc1ccc(CCNc2nc3cc(OC)c(OC)cc3c3nc(-c4ccccc4)nn23)cc1OC	none (no result: MCF10A rereplic, SW480 rerep, Giardia killer, IL-1B inflam inh)
Cc1ccc(NC(=O)COC(=O)CCC2CCCC2)c(Br)c1	none
COc1cccc(NC(=O)CN(C)C(=O)/C=C/c2ccc3ccccc3n2)c1	Vif-APOBEC3F blk inconclusive, IL-1B inflam inh -77
COc1ccc(NC(=O)Cn2c(=O)n(Cc3ccco3)c(=O)c3cc(OC)c(OC)cc32)cc1	none (no result: MCF10A rereplic, SW480 rerep, Giardia killer, IL-1B inflam inh)
